From PubChem BioAssay AID624288 (National Center for Advancing Translational Sciences (NCATS), 2012)
In all, about 340,000 compounds went through this assay and about 1,400 (0.41%) were called active. About 4% were inconclusive and are not listed. The call rests on the fitted dose curve; cell line not stated here. The entries come from a sample that favours actives as a whole.

experiment: qHTS for Antagonists of gsp, the Etiologic Mutation Responsible for Fibrous Dysplasia/McCune-Albright Syndrome: qHTS; details: gsp-mutant cells, cAMP HTRF, 30 min; series mostly up to 76.9 µM; further: nearly all actives have a fitted effect of over 65% in size
In short: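 Cells, 2000/well, grown 16–24 h in DMEM 10% FBS with 0.5 mg/ml G418, then compounds plus […] (300 uM addition stock), 30 min at 37C. cAMP read by HTRF (cAMP-d2 and anti-cAMP antibody-K in lysis buffer) after 30 min RT.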
Potency means the concentration at half of the fitted maximal effect.

Potency, inactive:
CCSc1nsc(NC(=O)Nc2ccccc2OC)n1
Cc1c(CN2CC[C@@H](N3CCN(c4ccccn4)CC3)[C@H](O)C2)[nH]c2ccc(F)cc12
COc1ccc(Nc2ccc3ccccc3c2)cc1
CCc1ccc(NC(=O)Nc2ccncc2)cc1
COc1ccc(OC)c2sc(NC(=O)C3COc4ccccc4O3)nc12 (stereo not given)
O=c1ccn([C@@H]2O[C@H](CNS(=O)(=O)c3cc4ccccc4s3)[C@@H](O)[C@H]2O)c(=O)[nH]1
CC(=O)NCCC(=O)Nc1nc(-c2ccc3c(c2)OCCO3)cs1
CCOc1ccccc1NC(=S)C(=C([O-])c1ccc2c(c1)OCCO2)[n+]1ccc(CC)cc1
Cc1noc(C)c1NC(=O)Nc1ccc2c(c1)C(=O)N([C@H](C)CO)C[C@H](C)[C@@H](CN(C)C(=O)Nc1ccccc1)O2
COc1ccc(C2c3[nH]c4ccccc4c3CCN2CCCn2cccn2)cc1C (stereo not given)
OCC(O)C1OCOC(C(O)CO)C1O (stereo not given)
COc1ccc(CCC(=O)Nc2ccc(Cl)c(S(=O)(=O)N3CCOCC3)c2)cc1OC
O=C(CC(=O)c1cccnc1)c1ccccc1
Cc1ccc(C(=O)O)c(NC=O)c1OCc1ccccc1
Cc1cc(N2C(=O)C(=O)/C(=C(/O)c3ccccc3)C2c2cccc(Br)c2)no1 (stereo not given)
O=C(CCCCCCCC(=O)N1CCCCC1)N1CCCCC1
COc1ccc(-c2onc(C)c2-c2ccc3c(c2)OCCO3)c(O)c1

Potency, active:
COC(=O)c1ccc(COc2ccc(/C=C/C(=O)c3ccc(OC)c(CSCC(=O)O)c3)cc2OC)cc1 39.8 µM
CC(=O)c1c(C)[nH]c(C(=O)COC(=O)c2cccc(S(=O)(=O)N(C)c3ccccc3)c2)c1C 31.6 µM
COC(C[C@@H](O)C[C@H](O)[C@H](C)OCc1ccccc1)OC 50.1 µM
